Experimental findings from ChEMBL document CHEMBL1961873, “Compounds: GSK PKIS; Assays: Nanosyn kinase panel” (2012) are described below.

For assay [1], the target named is Sphingosine kinase 1 (Homo sapiens) (UniProt Q9NYA1). Conditions: at 1 µM.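 Note: mean SPHK1 inhibition value reported from the GSK PKIS kinase panel screen.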
For assay [2], the target named is T1, Sphingosine kinase 2 (Homo sapiens) (UniProt Q9NRA0).
T1 sequence (whole entry): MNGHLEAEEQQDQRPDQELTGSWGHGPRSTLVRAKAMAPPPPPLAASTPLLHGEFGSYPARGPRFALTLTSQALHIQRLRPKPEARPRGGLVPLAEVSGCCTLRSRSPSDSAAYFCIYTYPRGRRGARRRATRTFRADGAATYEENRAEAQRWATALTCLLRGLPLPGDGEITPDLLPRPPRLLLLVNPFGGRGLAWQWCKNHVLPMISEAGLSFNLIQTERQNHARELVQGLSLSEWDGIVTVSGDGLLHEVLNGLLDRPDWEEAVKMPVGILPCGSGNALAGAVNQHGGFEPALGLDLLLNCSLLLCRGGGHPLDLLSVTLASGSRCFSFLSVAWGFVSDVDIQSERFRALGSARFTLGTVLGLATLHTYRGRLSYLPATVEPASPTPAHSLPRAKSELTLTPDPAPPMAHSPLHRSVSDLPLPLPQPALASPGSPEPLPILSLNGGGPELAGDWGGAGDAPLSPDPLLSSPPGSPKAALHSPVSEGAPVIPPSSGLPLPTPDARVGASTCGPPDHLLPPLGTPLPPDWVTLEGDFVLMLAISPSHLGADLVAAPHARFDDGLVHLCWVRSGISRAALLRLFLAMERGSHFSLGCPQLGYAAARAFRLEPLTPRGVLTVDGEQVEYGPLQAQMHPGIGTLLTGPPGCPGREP
The settings on record: at 0.1 µM.

For assay [3], the target named is T1, Sphingosine kinase 2 (Homo sapiens). Conditions: at 1 µM.
The target of assay [4] is Casein kinase II subunit alpha (Homo sapiens) (UniProt P68400). Conditions: at 0.1 µM.
Chain of Casein kinase II subunit alpha (Homo sapiens) (P68400 whole entry, looked up): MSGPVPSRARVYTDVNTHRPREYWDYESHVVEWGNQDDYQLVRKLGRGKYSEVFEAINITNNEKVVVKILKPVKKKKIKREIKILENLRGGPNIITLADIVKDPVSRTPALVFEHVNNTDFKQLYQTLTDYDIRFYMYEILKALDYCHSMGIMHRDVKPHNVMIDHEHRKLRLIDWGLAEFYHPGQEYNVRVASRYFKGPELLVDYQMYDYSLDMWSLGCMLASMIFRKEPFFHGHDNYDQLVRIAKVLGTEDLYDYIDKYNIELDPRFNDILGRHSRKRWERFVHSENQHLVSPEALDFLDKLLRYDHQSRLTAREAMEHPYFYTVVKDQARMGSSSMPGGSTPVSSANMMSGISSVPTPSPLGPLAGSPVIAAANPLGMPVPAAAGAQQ
For assay [5] the target is unchanged. Conditions: at 1 µM.
The target in assay [6] is T2, Inhibitor of nuclear factor kappa-B kinase subunit alpha (Homo sapiens) (UniProt O15111).
T2 sequence (whole entry): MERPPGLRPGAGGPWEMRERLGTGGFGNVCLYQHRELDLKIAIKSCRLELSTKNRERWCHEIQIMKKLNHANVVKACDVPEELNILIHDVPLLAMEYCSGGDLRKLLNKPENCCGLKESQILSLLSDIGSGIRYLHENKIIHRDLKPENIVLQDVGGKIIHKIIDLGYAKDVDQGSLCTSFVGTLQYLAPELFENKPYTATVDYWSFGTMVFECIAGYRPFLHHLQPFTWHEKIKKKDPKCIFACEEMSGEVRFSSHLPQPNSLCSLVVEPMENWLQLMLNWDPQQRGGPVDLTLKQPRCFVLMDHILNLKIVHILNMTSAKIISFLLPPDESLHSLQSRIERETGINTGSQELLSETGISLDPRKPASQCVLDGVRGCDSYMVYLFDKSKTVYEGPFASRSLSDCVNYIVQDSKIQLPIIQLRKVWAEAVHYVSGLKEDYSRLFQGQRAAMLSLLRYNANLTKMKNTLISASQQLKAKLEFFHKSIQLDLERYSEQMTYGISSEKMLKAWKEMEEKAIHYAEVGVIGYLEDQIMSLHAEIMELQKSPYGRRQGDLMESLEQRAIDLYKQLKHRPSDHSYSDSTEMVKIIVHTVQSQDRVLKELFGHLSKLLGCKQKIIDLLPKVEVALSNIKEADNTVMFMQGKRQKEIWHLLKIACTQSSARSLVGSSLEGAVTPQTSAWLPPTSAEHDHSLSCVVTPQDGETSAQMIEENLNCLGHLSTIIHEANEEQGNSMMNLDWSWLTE
The settings on record: at 0.1 µM.

Assay [7] deals with T2, Inhibitor of nuclear factor kappa-B kinase subunit alpha (Homo sapiens). Conditions: at 1 µM.
Assay [8] addresses T3, Inhibitor of nuclear factor kappa-B kinase subunit beta (Homo sapiens) (UniProt O14920).
T3 sequence (whole entry): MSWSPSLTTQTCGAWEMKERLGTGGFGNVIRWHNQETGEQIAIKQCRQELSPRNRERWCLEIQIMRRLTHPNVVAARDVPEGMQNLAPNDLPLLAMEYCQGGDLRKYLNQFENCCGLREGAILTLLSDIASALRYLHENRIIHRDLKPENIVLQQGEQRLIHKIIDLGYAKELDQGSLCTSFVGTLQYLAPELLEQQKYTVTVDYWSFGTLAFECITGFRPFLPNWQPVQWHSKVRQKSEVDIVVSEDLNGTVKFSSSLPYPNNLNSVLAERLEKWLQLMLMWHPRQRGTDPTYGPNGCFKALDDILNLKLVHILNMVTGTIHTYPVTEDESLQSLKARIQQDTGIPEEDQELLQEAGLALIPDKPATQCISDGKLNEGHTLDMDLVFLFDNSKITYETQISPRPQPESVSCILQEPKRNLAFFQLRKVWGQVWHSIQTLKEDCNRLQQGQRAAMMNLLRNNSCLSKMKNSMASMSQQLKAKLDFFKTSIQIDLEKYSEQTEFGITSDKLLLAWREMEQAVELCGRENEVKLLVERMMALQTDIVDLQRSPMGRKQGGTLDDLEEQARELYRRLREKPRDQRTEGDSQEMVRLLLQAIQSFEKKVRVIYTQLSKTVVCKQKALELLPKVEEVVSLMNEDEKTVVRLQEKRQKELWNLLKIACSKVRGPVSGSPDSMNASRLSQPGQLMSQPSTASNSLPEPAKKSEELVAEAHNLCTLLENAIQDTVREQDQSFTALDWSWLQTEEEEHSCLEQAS
The settings on record: at 0.1 µM.

The target of assay [9] is T3, Inhibitor of nuclear factor kappa-B kinase subunit beta (Homo sapiens). The settings on record: at 1 µM.
The target of assay [10] is T4, Inhibitor of nuclear factor kappa-B kinase subunit epsilon (Homo sapiens) (UniProt Q14164).
T4 sequence (whole entry): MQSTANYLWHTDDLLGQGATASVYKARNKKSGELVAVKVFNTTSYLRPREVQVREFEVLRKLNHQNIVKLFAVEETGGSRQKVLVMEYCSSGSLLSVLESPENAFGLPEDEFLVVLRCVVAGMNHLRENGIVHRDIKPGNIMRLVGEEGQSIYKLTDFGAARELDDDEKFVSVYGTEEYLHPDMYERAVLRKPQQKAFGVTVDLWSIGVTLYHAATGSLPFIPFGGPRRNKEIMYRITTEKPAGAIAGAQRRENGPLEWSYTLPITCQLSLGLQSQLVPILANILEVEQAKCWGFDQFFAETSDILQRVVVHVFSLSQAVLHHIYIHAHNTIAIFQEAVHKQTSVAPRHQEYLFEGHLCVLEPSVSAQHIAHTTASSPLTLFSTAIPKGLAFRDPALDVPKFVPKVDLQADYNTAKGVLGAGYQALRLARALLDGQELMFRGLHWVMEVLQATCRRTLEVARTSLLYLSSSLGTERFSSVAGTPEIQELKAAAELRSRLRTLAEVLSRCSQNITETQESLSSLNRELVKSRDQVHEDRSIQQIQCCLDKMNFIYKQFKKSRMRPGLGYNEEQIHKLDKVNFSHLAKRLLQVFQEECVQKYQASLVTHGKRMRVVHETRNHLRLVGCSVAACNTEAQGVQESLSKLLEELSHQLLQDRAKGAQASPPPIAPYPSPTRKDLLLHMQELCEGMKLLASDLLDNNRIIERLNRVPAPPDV
Conditions: at 0.1 µM.

Assay [11] addresses T4, Inhibitor of nuclear factor kappa-B kinase subunit epsilon (Homo sapiens). Conditions: at 1 µM.
The target in assay [12] is T5, Serine/threonine-protein kinase Nek1 (Homo sapiens) (UniProt Q96PY6).
T5 sequence (whole entry): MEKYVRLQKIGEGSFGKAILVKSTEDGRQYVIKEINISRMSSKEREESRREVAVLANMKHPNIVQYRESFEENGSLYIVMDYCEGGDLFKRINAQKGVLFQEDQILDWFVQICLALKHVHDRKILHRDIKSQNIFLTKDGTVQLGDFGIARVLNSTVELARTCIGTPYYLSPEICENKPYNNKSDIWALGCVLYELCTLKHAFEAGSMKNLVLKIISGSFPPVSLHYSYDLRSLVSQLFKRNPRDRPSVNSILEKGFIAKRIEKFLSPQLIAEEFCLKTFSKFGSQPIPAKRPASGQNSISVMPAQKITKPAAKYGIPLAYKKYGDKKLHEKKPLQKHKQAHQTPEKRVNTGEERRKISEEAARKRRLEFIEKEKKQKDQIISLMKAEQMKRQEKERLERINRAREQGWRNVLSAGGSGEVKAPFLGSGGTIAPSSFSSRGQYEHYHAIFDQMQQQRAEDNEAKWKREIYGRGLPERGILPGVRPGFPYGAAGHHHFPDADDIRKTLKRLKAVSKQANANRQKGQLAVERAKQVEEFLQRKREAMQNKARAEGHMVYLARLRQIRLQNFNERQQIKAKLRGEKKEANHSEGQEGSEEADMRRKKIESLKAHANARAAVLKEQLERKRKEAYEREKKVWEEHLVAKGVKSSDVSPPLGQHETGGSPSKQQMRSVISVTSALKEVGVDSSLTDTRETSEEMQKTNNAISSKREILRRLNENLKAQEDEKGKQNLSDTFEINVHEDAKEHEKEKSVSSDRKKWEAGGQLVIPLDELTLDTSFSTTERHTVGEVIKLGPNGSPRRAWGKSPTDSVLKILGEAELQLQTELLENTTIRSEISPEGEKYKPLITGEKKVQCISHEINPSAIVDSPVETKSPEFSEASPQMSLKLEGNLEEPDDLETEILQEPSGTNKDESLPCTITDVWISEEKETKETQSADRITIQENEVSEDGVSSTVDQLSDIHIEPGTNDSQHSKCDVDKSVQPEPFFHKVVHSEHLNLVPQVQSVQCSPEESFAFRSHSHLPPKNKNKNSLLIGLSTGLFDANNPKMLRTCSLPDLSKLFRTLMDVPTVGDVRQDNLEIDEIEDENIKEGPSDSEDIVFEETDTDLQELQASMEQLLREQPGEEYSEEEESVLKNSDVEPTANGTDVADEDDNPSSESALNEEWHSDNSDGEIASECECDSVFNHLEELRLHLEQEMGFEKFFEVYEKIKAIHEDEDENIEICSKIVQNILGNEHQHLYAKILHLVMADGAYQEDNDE
Conditions: at 0.1 µM.

Assay [13] deals with T5, Serine/threonine-protein kinase Nek1 (Homo sapiens). Conditions: at 1 µM.
For assay [14], the target named is T6, Serine/threonine-protein kinase Nek2 (Homo sapiens) (UniProt P51955).
T6 sequence (whole entry): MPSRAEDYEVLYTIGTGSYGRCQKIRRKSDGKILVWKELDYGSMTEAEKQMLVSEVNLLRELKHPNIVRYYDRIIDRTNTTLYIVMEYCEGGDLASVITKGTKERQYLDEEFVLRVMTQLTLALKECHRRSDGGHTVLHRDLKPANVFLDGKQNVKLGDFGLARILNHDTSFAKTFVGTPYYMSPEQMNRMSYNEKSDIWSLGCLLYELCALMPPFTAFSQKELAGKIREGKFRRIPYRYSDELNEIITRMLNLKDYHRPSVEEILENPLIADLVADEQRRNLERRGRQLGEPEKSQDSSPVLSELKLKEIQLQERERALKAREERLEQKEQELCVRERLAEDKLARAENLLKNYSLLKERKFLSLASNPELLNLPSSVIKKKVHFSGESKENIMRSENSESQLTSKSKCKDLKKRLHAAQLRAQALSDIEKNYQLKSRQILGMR
The settings on record: at 0.1 µM.

The target of assay [15] is T6, Serine/threonine-protein kinase Nek2 (Homo sapiens). Conditions: at 1 µM.
Assay [16] deals with Serine/threonine-protein kinase Nek6 (Homo sapiens) (UniProt Q9HC98). The settings on record: at 0.1 µM.
Chain of Serine/threonine-protein kinase Nek6 (Homo sapiens) (Q9HC98 whole entry): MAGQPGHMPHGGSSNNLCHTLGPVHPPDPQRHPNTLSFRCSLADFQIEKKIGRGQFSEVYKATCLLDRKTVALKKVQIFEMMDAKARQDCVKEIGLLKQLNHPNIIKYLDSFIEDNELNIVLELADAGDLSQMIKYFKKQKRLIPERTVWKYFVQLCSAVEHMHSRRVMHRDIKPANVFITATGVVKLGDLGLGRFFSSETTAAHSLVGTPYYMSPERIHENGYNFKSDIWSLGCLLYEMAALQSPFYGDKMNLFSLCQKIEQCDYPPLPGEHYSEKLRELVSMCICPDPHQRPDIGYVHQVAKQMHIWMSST
Assay [17] has the same target. Conditions: at 1 µM.
For assay [18], the target named is Serine/threonine-protein kinase Nek7 (Homo sapiens) (UniProt Q8TDX7). The settings on record: at 0.1 µM.
Chain of Serine/threonine-protein kinase Nek7 (Homo sapiens) (Q8TDX7 whole entry, looked up): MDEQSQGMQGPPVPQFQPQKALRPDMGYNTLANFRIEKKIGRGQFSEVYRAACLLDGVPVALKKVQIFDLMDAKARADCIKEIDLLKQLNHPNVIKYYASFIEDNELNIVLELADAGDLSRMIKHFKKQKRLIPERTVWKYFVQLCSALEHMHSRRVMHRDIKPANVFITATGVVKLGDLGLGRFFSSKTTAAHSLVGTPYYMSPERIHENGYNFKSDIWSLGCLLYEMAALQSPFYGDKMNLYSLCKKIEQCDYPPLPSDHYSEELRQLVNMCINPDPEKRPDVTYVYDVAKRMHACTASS
Assay [19] has the same target. Conditions: at 1 µM.
Assay [20] concerns the target T7, Serine/threonine-protein kinase Nek9 (Homo sapiens) (UniProt Q8TD19).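 Note: reported value is the mean percent inhibition of NEK9.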
T7 sequence (whole entry): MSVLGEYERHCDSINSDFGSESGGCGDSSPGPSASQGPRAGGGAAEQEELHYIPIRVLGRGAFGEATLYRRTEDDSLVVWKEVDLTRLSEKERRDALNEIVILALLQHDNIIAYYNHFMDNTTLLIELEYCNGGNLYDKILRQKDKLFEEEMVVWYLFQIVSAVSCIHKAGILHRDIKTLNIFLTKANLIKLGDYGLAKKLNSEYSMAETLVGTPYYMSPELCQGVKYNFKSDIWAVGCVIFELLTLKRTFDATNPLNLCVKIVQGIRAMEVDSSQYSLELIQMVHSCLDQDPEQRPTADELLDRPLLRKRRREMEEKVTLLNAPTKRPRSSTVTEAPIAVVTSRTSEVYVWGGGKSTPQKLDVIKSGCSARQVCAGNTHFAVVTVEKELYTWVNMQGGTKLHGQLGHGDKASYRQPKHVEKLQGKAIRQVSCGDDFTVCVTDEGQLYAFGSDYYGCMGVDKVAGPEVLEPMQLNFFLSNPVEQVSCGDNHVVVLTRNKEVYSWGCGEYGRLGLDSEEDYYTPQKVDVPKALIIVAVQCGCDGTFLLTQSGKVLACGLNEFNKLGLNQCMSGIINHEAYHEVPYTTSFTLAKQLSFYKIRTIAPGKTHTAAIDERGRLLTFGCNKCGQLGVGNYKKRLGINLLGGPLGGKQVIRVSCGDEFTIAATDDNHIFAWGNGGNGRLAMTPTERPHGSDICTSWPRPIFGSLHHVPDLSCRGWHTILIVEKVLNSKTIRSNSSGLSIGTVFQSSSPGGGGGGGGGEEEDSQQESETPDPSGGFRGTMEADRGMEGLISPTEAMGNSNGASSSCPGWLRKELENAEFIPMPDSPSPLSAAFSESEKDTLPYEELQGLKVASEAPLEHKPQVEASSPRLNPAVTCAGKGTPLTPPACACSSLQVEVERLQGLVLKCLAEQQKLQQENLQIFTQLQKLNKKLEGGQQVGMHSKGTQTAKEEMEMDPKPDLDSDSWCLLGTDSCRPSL
Conditions: at 0.1 µM.

Chain of Sphingosine kinase 1 (Homo sapiens) (Q9NYA1 whole entry): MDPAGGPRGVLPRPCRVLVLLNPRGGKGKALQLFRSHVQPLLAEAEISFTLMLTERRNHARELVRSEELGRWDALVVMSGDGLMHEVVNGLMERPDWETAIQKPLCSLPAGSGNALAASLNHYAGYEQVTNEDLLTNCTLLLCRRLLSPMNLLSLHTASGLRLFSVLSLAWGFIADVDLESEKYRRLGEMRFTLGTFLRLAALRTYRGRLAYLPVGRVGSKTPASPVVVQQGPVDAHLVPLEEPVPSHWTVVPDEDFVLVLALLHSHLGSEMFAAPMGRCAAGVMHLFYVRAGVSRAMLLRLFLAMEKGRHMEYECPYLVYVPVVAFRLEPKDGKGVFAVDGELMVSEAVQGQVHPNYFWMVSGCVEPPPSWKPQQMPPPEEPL

For orientation: inhibition means the relative decrease from the control value, in per cent. Turning to `CCn1c(-c2nonc2N)nc2cncc(C(=O)NCCNC)c21`, the inhibition in assay [1] is -1.79%; in assay [2], -0.3%; in assay [3], 8.93%; in assay [4] it was 4.41%; in assay [5], 2.99%; in assay [6] it was 8.82%. The inhibition in assay [7] is 14.1%; in assay [8], 6.55%; in assay [9] it was 7.92%; in assay [10] it was 7.73%; in assay [11], 17.6%; in assay [12], 2.71%. The inhibition in assay [13] was 5.36%; in [14] it was 6.66%; in assay [15], 6.84%; in assay [16], -0.45%; in assay [17], 0.9%; in assay [18], 3.5%. Also, the inhibition is 4.72% in assay [19] and 7.8% in [20].
